Measured values taken from PMC6602471.
In all, about 1,300 sequences were measured (“log fluorescence intensity”: median about 8.3, highest 2% from about 12 on). The sample holds the highest values, similar sequences and a random draw of the others, so the mix is not that of the screen.

molecular target: T1, ETS1 (Homo sapiens, UniProt P14921 1-441); test: custom PBM; custom protein-binding microarray; buffer, salt, pH and temperature not stated; high values mean tight binding; conditions: dsDNA, one strand shown
T1 sequence: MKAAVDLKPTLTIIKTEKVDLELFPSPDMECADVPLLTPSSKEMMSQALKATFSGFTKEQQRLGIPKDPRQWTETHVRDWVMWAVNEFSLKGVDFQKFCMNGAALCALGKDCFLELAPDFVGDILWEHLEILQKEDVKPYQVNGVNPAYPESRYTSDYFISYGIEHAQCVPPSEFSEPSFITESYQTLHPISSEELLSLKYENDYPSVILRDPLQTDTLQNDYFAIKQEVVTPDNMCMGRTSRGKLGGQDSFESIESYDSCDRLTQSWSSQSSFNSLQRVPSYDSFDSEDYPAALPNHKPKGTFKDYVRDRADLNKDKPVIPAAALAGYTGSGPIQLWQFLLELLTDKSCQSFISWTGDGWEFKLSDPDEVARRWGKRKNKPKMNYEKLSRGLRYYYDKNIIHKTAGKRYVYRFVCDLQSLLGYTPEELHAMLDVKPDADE

Sequence | binding signal
GATTAATTCCTGCCCTTATTCGCACGTGCCATAACAGTCTTGATTCGCTTGACGCTGCTG | 10.3 log fluorescence intensity
TACTGACTTATAGATGCGAATGCACATGAATAGACCGTCTTGATTCGCTTGACGCTGCTG | 8.45 log fluorescence intensity
CGGAAGTGTCGAAAACGTCGGATATCCGGTTCTTCTGTCTTGATTCGCTTGACGCTGCTG | 12 log fluorescence intensity
TAAAGGGAAGACGGTTGTGGTAGTTACGGGTATTAAGTCTTGATTCGCTTGACGCTGCTG | 8.37 log fluorescence intensity
GGAAAAAGGCCCTGGGTAACACCGGAAGTGGGCTTAGTCTTGATTCGCTTGACGCTGCTG | 12 log fluorescence intensity
TAAAGGGAAGACGGTTGTGGTAGTTCCGGGCATTAAGTCTTGATTCGCTTGACGCTGCTG | 8.59 log fluorescence intensity
AGAAAAAGGCCCAGGGTAACACCGGAAGTGGGCTTAGTCTTGATTCGCTTGACGCTGCTG | 11.9 log fluorescence intensity
GGAAAAAGGCCCAGGGTAACACCGGAAATGGGCTTAGTCTTGATTCGCTTGACGCTGCTG | 11.5 log fluorescence intensity
GGAAAAAGGCCCAGGGTAACACCGGAAGTGGGCCTAGTCTTGATTCGCTTGACGCTGCTG | 12.1 log fluorescence intensity
GGAAAAAGGCCCAAGGTAACACCGGAAGTGGGCTTAGTCTTGATTCGCTTGACGCTGCTG | 12.1 log fluorescence intensity
GATTAATTTCTGCCCTTTTTCGCACGTGCCATAACAGTCTTGATTCGCTTGACGCTGCTG | 8.42 log fluorescence intensity
CGGAAGTGTCGTAAACGTCGGATATCCGGTTCTGCTGTCTTGATTCGCTTGACGCTGCTG | 11.8 log fluorescence intensity
CGGAAGTGTCGTAAACGTCGGATATCCGGTTCTCCTGTCTTGATTCGCTTGACGCTGCTG | 11.8 log fluorescence intensity
CAGCATAGGACTTCTTCCCTGAAGGAATTGATAACCGTCTTGATTCGCTTGACGCTGCTG | 8.32 log fluorescence intensity
CGGAAGTGTCGTAAACGTCGGAAATCCGGTTCTTCTGTCTTGATTCGCTTGACGCTGCTG | 9.71 log fluorescence intensity
TAAAGGGAAGACGGTAGTGGTAGTTCCGGGTATTAAGTCTTGATTCGCTTGACGCTGCTG | 8.7 log fluorescence intensity
TAAAGGGAAGACTGTTGTGGTAGTTCCGGGTATTAAGTCTTGATTCGCTTGACGCTGCTG | 8.36 log fluorescence intensity
CGGAAGTGTCGGAAACGTCGGATATCCGGTTCTTCTGTCTTGATTCGCTTGACGCTGCTG | 12.8 log fluorescence intensity
TAAACGGAAGACGGTTGTGGTAGTTCCGGGTATTAAGTCTTGATTCGCTTGACGCTGCTG | 10.1 log fluorescence intensity
CTGGGACTTGACCCGACTCTGCCACGTGGGTCGTTTGTCTTGATTCGCTTGACGCTGCTG | 8.49 log fluorescence intensity
GGAAACAGGCCCAGGGTAACACCGGAAGTGGGCTTAGTCTTGATTCGCTTGACGCTGCTG | 11.8 log fluorescence intensity
TAAAGGGAAGACGGTTGTGGTAGTTGCGGGTATTAAGTCTTGATTCGCTTGACGCTGCTG | 8.38 log fluorescence intensity
GCTGCTGCGGTGCATACCCCACCGGATGTGACCCCAGTCTTGATTCGCTTGACGCTGCTG | 10.1 log fluorescence intensity
GGAAAAAGGCCCAGGGTAACACGGGAAGTGGGCTTAGTCTTGATTCGCTTGACGCTGCTG | 8.49 log fluorescence intensity
CGGAAGTGTCGTAAACGTCCGATATCCGGTTCTTCTGTCTTGATTCGCTTGACGCTGCTG | 12.2 log fluorescence intensity
GTGTATAGGATCCCATCCAACACACGTGTTAAAATGGTCTTGATTCGCTTGACGCTGCTG | 8.35 log fluorescence intensity
CGGAAGTGTCGTAAATGTCGGATATCCGGTTCTTCTGTCTTGATTCGCTTGACGCTGCTG | 11.9 log fluorescence intensity
GGAAAAAGGCCCAGTGTAACACCGGAAGTGGGCTTAGTCTTGATTCGCTTGACGCTGCTG | 12 log fluorescence intensity
TAAAGGGAAGACGGTTGTGGTAGTTCCGGTTATTAAGTCTTGATTCGCTTGACGCTGCTG | 9.95 log fluorescence intensity
